For some of these results: Entries with a potency or affinity are not part of this list. Activity calls are given as the source filed them. Unless noted, the rule behind the calls is not given here.
What was measured:
[1] = antimalarial activity against Dd2 strain (AID 2302;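 active = growth inhibition above 50% at the single 2 µM test dose, taken to imply half-maximal potency below 2 µM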;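 note: 0% = DMSO untreated growth and 100% = chloroquine plus artemisinin killed control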); details: P. falciparum Dd2 in RBCs, LDH growth readout, 72 h; at 2 µM; stronger effect = higher value
[2] = human hepatoma cell viability loss – ATP luminescence, cytotoxicity control for P. falciparum antimalarial project, primary screen (AID 2303;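 active = inhibition above 50%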;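 note: 0% = DMSO wells and 100% = digitonin-killed cells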); details: HepG2 viability, 24-48 h, at 10 µM, stronger effect = higher value
[3] = biological target: L-lactate dehydrogenase (Plasmodium falciparum (isolate CDC / Honduras)) (UniProt Q27743); assay: PfLDH activity inhibition – cell lysate, 3D7 strain, counter-screen for P. falciparum growth inhibition project (AID 2304);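 note: 0% = vehicle and 100% = reference inhibitor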; details: P. falciparum 3D7 crude extract, LDH APAD/NBT absorbance; at 2 µM; stronger effect = higher value
L-lactate dehydrogenase (Plasmodium falciparum (isolate CDC / Honduras)), sequence (Q27743 whole entry, looked up): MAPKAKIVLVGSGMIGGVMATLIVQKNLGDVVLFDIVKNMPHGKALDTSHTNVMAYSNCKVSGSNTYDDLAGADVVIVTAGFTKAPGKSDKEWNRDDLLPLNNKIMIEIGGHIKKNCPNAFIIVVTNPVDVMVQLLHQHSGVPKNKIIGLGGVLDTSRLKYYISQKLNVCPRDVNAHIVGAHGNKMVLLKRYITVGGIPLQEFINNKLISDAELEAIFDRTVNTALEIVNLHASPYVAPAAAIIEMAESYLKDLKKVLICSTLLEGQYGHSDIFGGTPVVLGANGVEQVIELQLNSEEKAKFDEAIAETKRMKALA

[4] = inhibition of 3D7 malaria parasite growth – strain 3D7 (AID 2306);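 note: 0% = DMSO wells and 100% = chloroquine plus artemisinin control wells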; details: P. falciparum 3D7 erythrocytic growth, LDH absorbance, 72 h; at 2 µM; stronger effect = higher value
[5] = biological target: Calcium-dependent protein kinase 1 (Plasmodium falciparum (isolate 3D7)) (UniProt P62344); assay: PfCDPK1 kinase inhibitors, biochemical, TCAMS library (AID 1159585; cut-off not given, nearly all actives have IC50 up to about 0.98 µM;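 note: inhibitors leave more ATP so luminescence rises with inhibition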); details: recombinant PfCDPK1, Kinase-Glo ATP depletion luminescence
Calcium-dependent protein kinase 1 (Plasmodium falciparum (isolate 3D7)), sequence (P62344 whole entry, looked up): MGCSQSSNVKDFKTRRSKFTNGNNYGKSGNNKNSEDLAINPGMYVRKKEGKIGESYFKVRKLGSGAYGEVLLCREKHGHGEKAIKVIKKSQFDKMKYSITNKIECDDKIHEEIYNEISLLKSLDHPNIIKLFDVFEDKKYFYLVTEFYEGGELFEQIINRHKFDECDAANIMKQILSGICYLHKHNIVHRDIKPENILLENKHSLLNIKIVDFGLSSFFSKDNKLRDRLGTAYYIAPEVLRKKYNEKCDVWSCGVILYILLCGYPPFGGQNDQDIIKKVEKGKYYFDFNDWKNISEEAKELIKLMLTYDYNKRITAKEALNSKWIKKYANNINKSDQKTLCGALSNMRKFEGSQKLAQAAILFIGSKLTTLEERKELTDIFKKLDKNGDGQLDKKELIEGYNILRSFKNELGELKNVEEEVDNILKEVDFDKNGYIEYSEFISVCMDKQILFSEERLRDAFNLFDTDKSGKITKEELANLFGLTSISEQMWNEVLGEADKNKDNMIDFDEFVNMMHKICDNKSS

[6] = biological target: Plasmodium falciparum protein kinase 6 (PK6, PF3D7_1337100) (UniProt Q8IDW1); assay: PfPK6 kinase inhibitors, biochemical, TCAMS library (AID 1159586); details: recombinant PfPK6, Kinase-Glo ATP depletion luminescence
Plasmodium falciparum protein kinase 6 (PK6, PF3D7_1337100), sequence (Q8IDW1 1-305): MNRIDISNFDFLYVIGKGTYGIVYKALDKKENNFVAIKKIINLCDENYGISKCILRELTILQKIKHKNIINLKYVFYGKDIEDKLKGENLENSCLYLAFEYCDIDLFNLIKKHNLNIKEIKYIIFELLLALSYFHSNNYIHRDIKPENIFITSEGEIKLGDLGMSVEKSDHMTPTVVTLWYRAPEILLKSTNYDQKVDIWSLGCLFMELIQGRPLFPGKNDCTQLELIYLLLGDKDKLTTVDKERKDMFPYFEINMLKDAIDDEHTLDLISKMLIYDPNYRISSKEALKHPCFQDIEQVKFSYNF

[7] = biological target: Protein kinase 7 (PK7), Plasmodium falciparum 3D7 (PF3D7_0213400) (UniProt Q7YTF7); assay: inhibition of Plasmodium PK7 catalytic activity – biochemical, TCAMS antimalarial set, Kinase-Glo luminescence (AID 1159587); details: recombinant PfPK7, Kinase-Glo ATP depletion luminescence
Protein kinase 7 (PK7), Plasmodium falciparum 3D7 (PF3D7_0213400), sequence (Q7YTF7 1-343): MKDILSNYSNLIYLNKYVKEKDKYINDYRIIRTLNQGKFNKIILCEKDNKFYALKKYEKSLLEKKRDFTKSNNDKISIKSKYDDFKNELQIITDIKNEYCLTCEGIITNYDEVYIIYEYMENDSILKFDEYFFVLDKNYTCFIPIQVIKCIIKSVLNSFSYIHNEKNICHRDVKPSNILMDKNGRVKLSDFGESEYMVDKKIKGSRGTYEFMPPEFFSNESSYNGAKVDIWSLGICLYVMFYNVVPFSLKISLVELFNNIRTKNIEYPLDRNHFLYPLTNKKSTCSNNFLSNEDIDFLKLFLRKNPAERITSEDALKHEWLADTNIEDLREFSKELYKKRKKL

[8] = biological target: Calcium-dependent protein kinase 4 (Plasmodium falciparum (isolate 3D7)) (UniProt Q8IBS5); assay: PfCDPK4 kinase inhibitors, biochemical, TCAMS library (AID 1159588; cut-off not given, nearly all actives have IC50 up to about 0.91 µM); details: recombinant PfCDPK4, Kinase-Glo ATP depletion luminescence
Calcium-dependent protein kinase 4 (Plasmodium falciparum (isolate 3D7)), sequence (Q8IBS5 whole entry, looked up): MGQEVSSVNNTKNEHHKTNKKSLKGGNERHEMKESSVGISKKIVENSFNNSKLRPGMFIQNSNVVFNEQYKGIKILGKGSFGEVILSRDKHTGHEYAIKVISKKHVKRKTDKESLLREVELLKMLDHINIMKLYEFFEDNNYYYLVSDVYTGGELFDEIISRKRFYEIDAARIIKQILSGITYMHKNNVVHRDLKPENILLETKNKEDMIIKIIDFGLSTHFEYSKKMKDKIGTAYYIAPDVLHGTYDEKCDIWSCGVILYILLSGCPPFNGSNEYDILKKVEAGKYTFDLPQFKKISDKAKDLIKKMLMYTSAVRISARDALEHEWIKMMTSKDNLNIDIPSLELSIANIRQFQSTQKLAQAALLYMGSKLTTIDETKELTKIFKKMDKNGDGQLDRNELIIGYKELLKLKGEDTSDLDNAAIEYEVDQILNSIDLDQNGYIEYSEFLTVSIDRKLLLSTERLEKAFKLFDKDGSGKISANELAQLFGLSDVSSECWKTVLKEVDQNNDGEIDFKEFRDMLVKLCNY

CN(Cc1ccccc1)C(=O)c1nn(CCCN2CCC(N3CCCC3)CC2)cc1-c1ccc(Cl)c(Cl)c1
inactive: inhibition [2] 43% | inhibition [3] 0% | outcome [5] | outcome [6] | outcome [7] | outcome [8]
active: growth inhibition [1] 66% | growth inhibition [4] 102%

Cc1ccccc1NC(=O)NC1CCN(CCCCCNC(=O)/C=C/c2ccc(Cl)c(Cl)c2)CC1
active: growth inhibition [4] 102%
inactive: growth inhibition [1] 20% | inhibition [2] 13% | inhibition [3] -6% | outcome [5] | outcome [6] | outcome [7] | outcome [8]

O=C(/C=C/c1ccc(Cl)cc1)NCCCCCN1CCN(C(=O)C=Cc2ccc(Cl)c(Cl)c2)CC1
inactive: growth inhibition [1] 0% | inhibition [2] 30% | inhibition [3] 5% | outcome [5] | outcome [6] | outcome [7] | outcome [8]
active: growth inhibition [4] 92%

CC(CN1CCN(C)CC1)C(=O)Nc1ccc(-c2ccc(-c3nc4ccc(C(F)(F)F)cc4[nH]3)cc2)cc1 (stereo not drawn)
inactive: inhibition [2] 19% | inhibition [3] -8% | outcome [5] | outcome [6] | outcome [7] | outcome [8]
active: growth inhibition [1] 100% | growth inhibition [4] 101%

O=C(CNC1CCCCC1)Nc1cccc(C(=O)Nc2cccc(C(F)(F)F)c2)c1
inactive: inhibition [2] 17% | inhibition [3] -6% | outcome [5] | outcome [6] | outcome [7] | outcome [8]
active: growth inhibition [1] 80% | growth inhibition [4] 93%

Nc1c(Cl)cc(C(O)CNCCCCCOCCCc2ccc3ncccc3c2)cc1Cl (stereo not drawn)
inactive: inhibition [2] 24% | inhibition [3] -8% | outcome [5] | outcome [6] | outcome [7] | outcome [8]
active: growth inhibition [1] 77% | growth inhibition [4] 96%

Cn1nccc1C(=O)NCCNCc1cccc(-c2ccc(-c3nc4ccccc4[nH]3)s2)c1
inactive: inhibition [2] 22% | inhibition [3] -4% | outcome [5] | outcome [6] | outcome [7] | outcome [8]
active: growth inhibition [1] 94% | growth inhibition [4] 100%

O=C(/C=C/c1ccc(Cl)c(Cl)c1)NCCCCCCN1CCCN(C(=O)Nc2cccc(Cl)c2)CC1
active: growth inhibition [4] 94%
inactive: growth inhibition [1] 2% | inhibition [2] 26% | inhibition [3] 0% | outcome [5] | outcome [6] | outcome [7] | outcome [8]

COc1cccc(CN2CCCC(CCC(=O)Nc3ccc(C(F)(F)F)cc3)C2)c1O (stereo not drawn)
inactive: inhibition [2] 15% | inhibition [3] -2% | outcome [5] | outcome [6] | outcome [7] | outcome [8]
active: growth inhibition [1] 97% | growth inhibition [4] 98%

CCn1cc2c3c(cc(C(=O)N[C@@H](Cc4ccccc4)[C@H](O)CNC4CCOCC4)cc31)N(C)S(=O)(=O)CC2
active: growth inhibition [1] 98% | growth inhibition [4] 98%
inactive: inhibition [2] -10% | inhibition [3] 0% | outcome [5] | outcome [6] | outcome [7] | outcome [8]

O=C(Nc1cc(Cl)cc(Cl)c1)N[C@H]1CCN(CCCCCNC(=O)[C@@H]2C[C@H]2c2ccc(Cl)c(Cl)c2)C1
inactive: growth inhibition [1] -3% | inhibition [2] 49% | inhibition [3] 3% | outcome [5] | outcome [6] | outcome [7] | outcome [8]
active: growth inhibition [4] 99%
